Results taken from the supplement of paper PMC6555819.

Assays:
Assay in all cases: PBM binding z-score (relative to random genomic background probes); higher = stronger binding; sequences stand for … in GC…GCGATTGACAGCGTAGAATGAAGG
[1] = tested on: FXR:RXRa (NR concentration 270 nM, RXRa partner concentration 90 nM)
How it was run: (§1)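 Custom Agilent 4×180K protein-binding microarrays carried double-stranded probes, each with a 34-nt variable region. These regions held direct-repeat seeds, single-nucleotide variants, half-site ablations and random human genomic background sequences. Ligand-free nuclear receptor dimers were incubated on the arrays for 1 h, antibodies against each partner (one per run) detected binding, and scanned fluorescence was regression-normalized. Binding z-scores take the random background probes as reference.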

[2] = tested on: LXRa:RXRa (NR concentration 270 nM, RXRa partner concentration 90 nM)
How it was run: as §1

[3] = tested on: LXRa homodimer (NR concentration 270 nM)
How it was run: as §1

[4] = tested on: LXRb:RXRa (NR concentration 270 nM, RXRa partner concentration 90 nM)
How it was run: as §1

[5] = tested on: LXRb homodimer (NR concentration 270 nM)
How it was run: as §1

[6] = tested on: PPARa:RXRa (NR concentration 270 nM, RXRa partner concentration 90 nM)
How it was run: as §1

[7] = tested on: PPARg:RXRa (NR concentration 180 nM, RXRa partner concentration 90 nM)
How it was run: as §1

[8] = tested on: PPARg:RXRa 270nM:90nM, anti-RXR (NR concentration 270 nM, RXRa partner concentration 90 nM)
How it was run: as §1

[9] = tested on: PPARg:RXRa 30nM:10nM, anti-RXR (NR concentration 30 nM, RXRa partner concentration 10 nM)
How it was run: as §1

[10] = tested on: PPARg:RXRa 90nM:30nM, anti-RXR (NR concentration 90 nM, RXRa partner concentration 30 nM)
How it was run: as §1

[11] = tested on: PPARg:RXRa DBDmut IVT, anti-RXR (DBD mutation: RXRa K156A/R161A, NR concentration 270 nM, RXRa partner concentration 90 nM)
How it was run: as §1

[12] = tested on: PPARg:RXRa IVT, anti-PPARg (NR concentration 270 nM, RXRa partner concentration 90 nM)
How it was run: as §1

[13] = tested on: PPARg DBDmut:RXRa IVT, anti-PPARg (DBD mutation: PPARg1 K132A/R137A, NR concentration 270 nM, RXRa partner concentration 90 nM)
How it was run: as §1

[14] = tested on: PPARg DBDmut IVT, anti-PPARg (DBD mutation: PPARg1 K132A/R137A, NR concentration 270 nM)
How it was run: as §1

[15] = tested on: PPARg homodimer (NR concentration 180 nM)
How it was run: as §1

[16] = tested on: PXR:RXRa (NR concentration 270 nM, RXRa partner concentration 90 nM)
How it was run: as §1

[17] = tested on: PXR homodimer (NR concentration 270 nM)
How it was run: as §1

[18] = tested on: RARa:RXR (NR concentration 270 nM, RXRa partner concentration 90 nM)
How it was run: as §1

[19] = tested on: RARa homodimer (NR concentration 270 nM)
How it was run: as §1

[20] = tested on: RARb:RXRa (NR concentration 270 nM, RXRa partner concentration 90 nM)
How it was run: as §1

Sequence	PBM binding z-score [1]	PBM binding z-score [2]	PBM binding z-score [3]	PBM binding z-score [4]	PBM binding z-score [5]	PBM binding z-score [6]	PBM binding z-score [7]	PBM binding z-score [8]	PBM binding z-score [9]	PBM binding z-score [10]	PBM binding z-score [11]	PBM binding z-score [12]	PBM binding z-score [13]	PBM binding z-score [14]	PBM binding z-score [15]	PBM binding z-score [16]	PBM binding z-score [17]	PBM binding z-score [18]	PBM binding z-score [19]	PBM binding z-score [20]
AGAATGAGGTTATTATGATCAGGGAATTGCGGTC	1.62	1.46	0.202	1.16	0.134	2.71	1.93	1.96	0.795	1.48	3.67	2.89	1.32	0.834	0.53	1.11	0.371	1.34	0.69	1.24
GCAGACAGGTGAAACGCAGGTAACTCATGGTGGC	-0.174	-0.103	-0.708	-0.224	-1.24	0.901	0.886	0.443	-0.0913	0.0978	1.08	0.828	-0.609	-0.755	-0.331	-0.113	-0.622	0.721	-0.93	0.653
ATAGCAAGGTGATCGTGAGGTCGTTGATACTAAC	1.34	0.986	0.104	0.673	-0.808	1.47	0.359	0.22	0.0107	-0.0753	0.118	0.727	0.619	0.253	0.565	2.62	0.543	1.98	-0.0537	1.16
GTACCAAGGTGAATAGGACGTTGATGAGTAGGCG	0.0663	-0.214	0.103	-0.344	-0.664	0.537	1.07	0.126	0.338	0.55	1.26	1.93	0.467	0.284	0.583	-0.246	-0.00267	-0.0237	0.381	1.14
GCTGCTAGGTCAACGGATGGTCAGCTAAAGCTCG	3.29	2.35	-0.22	1.34	-0.253	3.2	2.58	2.83	0.601	2.06	4.91	3.99	0.0458	-0.872	1.84	1.21	-0.834	2.51	-0.435	4.19
AGAACGAGGGCACGCTGAGTTGAGAGCAGAGTAG	1.03	1.06	-0.514	0.188	-0.934	2.12	2.05	1.81	0.0205	0.958	4.1	3.68	0.22	0.203	0.469	1.01	0.0274	1.35	-0.318	2.54
AGAATGAGGTTACTAAGATCAGGGAATTGCGGTC	1.46	1.24	-0.205	0.978	-0.137	2.62	2.35	2.48	0.629	1.7	4.08	3.37	0.676	0.112	0.638	0.828	0.241	1.37	-0.455	1.74
TCGAGTAGGTTACCAATGGGCCATTCAGCTTTCT	0.506	1.7	-0.585	0.464	-1.18	1.09	0.383	1.13	0.927	1.04	3.13	2.59	-1.01	-0.848	-0.318	0.108	-0.851	0.175	-0.737	0.862
CGTCCAAGGTCAGAGAGGTCAGTTAATGCCGAGT	6.19	5.39	3.93	4.99	0.784	4.72	3.34	4.09	0.894	2.9	3.01	3.3	0.545	0.19	6.18	6.24	12.6	5.94	3.51	5.22
CCTAGTTGGTCAAGGTCACACAAGCTATAGGTAC	4.29	3.95	1.98	3.76	1.03	4.21	3.5	4.1	1.36	2.63	2.43	4.01	1.16	1.04	4.16	4.47	2.97	4.29	2.77	4.33
ATATGTAGGTTATCGGGACATTCAGTTTGCGCAT	0.568	0.813	0.715	0.858	0.692	3.3	5.05	4.45	2.25	3.45	7.42	6.98	2.35	2.08	2.64	0.647	1.45	0.532	1.55	1.06
CCTAGCAGGCCAATCTGGGTCACTAAAGGCTTGA	0.156	0.884	-0.513	0.511	-0.766	2.87	1.97	1.83	-0.068	0.891	4	4.94	-0.0852	-0.774	0.49	0.325	-0.597	1.13	-0.281	1.23
CGTCAAAGTTCAACAAAGGTAACGTAAAGCACGC	7.15	6.13	3.38	3.9	1.98	4.83	5.08	5.42	2.27	4.23	0.464	2.37	1.21	0.778	3.04	5.18	3.03	4.08	1.53	5.32
